Measured potencies and affinities stand elsewhere.
Assays:
Staphylococcus aureus = conditions: Concentration 32 ug.mL-1;; ASSAY_TEST Inhibition of Bacterial Growth; detection method Absorption (OD600); MEDIA CAMHB; plate type 384well; NBS; CORNING #3640; time 18 hr
Escherichia coli = conditions: Concentration 32 ug.mL-1;; ASSAY_TEST Inhibition of Bacterial Growth; detection method Absorption (OD600); MEDIA CAMHB; plate type 384well; NBS; CORNING #3640; time 18 hr

Compound | Inhibition (Staphylococcus aureus) [%] | Inhibition (Escherichia coli) [%]
CCc1cccc(NC(=O)CSc2nnc3c(=O)n(-c4ccccc4)ccn23)c1 | 0.07 | -11.7
O=C(Cn1nc2c(SC3CCCCC3)nccn2c1=O)N1CCN(c2ccc(F)cc2)CC1 | 8.31 | -3.97
Cc1cc(C)cc(N(Cc2cccc(Cl)c2)S(=O)(=O)c2cccn3cnnc23)c1 | 7.13 | -3.73
CCCc1nnc2c(=O)n(CC(=O)N3CCCc4ccccc43)c3ccccc3n12 | 2.88 | -3.24
COc1cc(NC(=O)CSc2nnc3c(=O)n(-c4ccccc4)ccn23)cc(OC)c1 | 14.02 | 0.85
O=C(Cn1nc2c(Oc3ccccc3)nccn2c1=O)Nc1ccc(Cl)cc1 | 8.53 | -4.75
CCCc1nnc2c(=O)n(CC(=O)Nc3ccc(C#N)cc3)c3ccccc3n12 | 8.01 | -1.86
CC(C)Cn1c(=O)c2sccc2n2c(=O)n(CC(=O)NC(C)C)nc12 | -11.46 | 2.58
COc1cc(NC(=O)Cn2nc3ccc(-c4ccc(C)c(C)c4)nn3c2=O)cc(OC)c1 | 8.96 | -5.07
O=C(Cn1nc2ccc(-c3ccc(Cl)cc3)nn2c1=O)N1CCN(c2ccc(F)cc2)CC1 | 4.1 | -5.18
CCOc1ccc(C(=O)CSc2nnc3c(=O)n(-c4ccc(F)cc4)ccn23)cc1 | 23.03 | 1.42
COc1cc(OC)c(NC(=O)Cn2nc3c(N4CCOCC4)nccn3c2=O)cc1Cl | 4.84 | -1.96
COc1ccc(Cl)cc1NC(=O)Cn1nc2ccc(Sc3ccccc3)nn2c1=O | -3.52 | -9.25
CCOc1ccc(-n2ccn3c(SCC(=O)Nc4ccc(F)cc4F)nnc3c2=O)cc1 | 5.96 | 2.93
Cc1ccc(Oc2nccn3c(=O)n(CC(=O)Nc4ccccc4F)nc23)cc1 | 4.19 | -1.2
Cc1cc(C)cc(NC(=O)CSc2nnc3c(=O)n(-c4ccc(Br)cc4)ccn23)c1 | 9.26 | -3.09
CCc1nnc2c(S(=O)(=O)N(Cc3cccc(F)c3)c3ccc(C)c(C)c3)cccn12 | 17.57 | 2.28
O=C(Cn1nc2c(=O)n(-c3ccc(Br)cc3)ccn2c1=O)Nc1cc(F)ccc1F | 4.89 | 0.34
CSc1cccc(NC(=O)Cn2nc3ccc(C(=O)NCc4ccccc4)cn3c2=O)c1 | 5.85 | -2.4
CCCCOc1ccc(-c2cc3c4nnc(SCC(=O)Nc5cccc(C)c5C)n4ccn3n2)cc1 | -5.45 | -19.34
Cc1nnc2c(SCC(=O)Nc3ccc(Br)cc3F)nc3ccccc3n12 | 1.94 | -10.05
CCc1nnc2c(SCC(=O)Nc3cccc(Br)c3)nc3ccccc3n12 | 1.73 | -7.45
CC(C)c1nnc2c(SCC(=O)Nc3ccccc3F)nc3ccccc3n12 | 10.78 | -2.22
COc1ccc(NC(=O)Cn2nc3c(N4CCCC4)nccn3c2=O)cc1Cl | 12.62 | -0.96

Compound | Inhibition (Staphylococcus aureus) [%] | Inhibition (Escherichia coli) [%]
Cc1ccc(Cn2c(=O)c3ccccc3n3c(=O)n(CC(=O)Nc4ccc5c(c4)OCCO5)nc23)cc1 | 6.52 | 1.04
C=Cc1ccc(CSc2nnc3c(=O)n(-c4ccc(F)cc4)ccn23)cc1 | 18.57 | -2.33
C=Cc1ccc(CSc2nnc3c(=O)n(-c4cccc(OC)c4)ccn23)cc1 | 15.25 | -3.1
O=C(CCc1nnc2ccc(-c3ccc(Cl)cc3)nn12)NCc1ccc(F)cc1Cl | 11.56 | -1.56
O=C(Cn1nc2c3sc(N4CCCC4)nc3ncn2c1=O)Nc1ccc(F)c(Cl)c1 | 15.3 | 1.03
Cc1nnc2ccc(S(=O)(=O)N(Cc3cccc(F)c3)c3cccc(Cl)c3)cn12 | 1.14 | -14.72
Cc1ccc(-c2cc3c4nn(CC(=O)Nc5ccc(F)cc5)c(=O)n4ccn3n2)cc1C | -6.62 | -8.95
CC(C)CCn1c(=O)c2sccc2n2c(=O)n(CC(=O)N(C)c3ccccc3)nc12 | -2.05 | -10.35
CCCCOc1ccc(-c2cc3c4nnc(SCC(=O)Nc5ccc(Cl)cc5)n4ccn3n2)cc1 | 6.59 | -0.55
CN(C)c1nc2ccccc2n2c(=O)n(CC(=O)Nc3ccc4c(c3)OCO4)nc12 | 1.33 | 1.96
COc1ccc(N(Cc2ccccc2F)S(=O)(=O)c2ccc3nnc(C)n3c2)cc1 | 8.97 | -7.31
Cc1cccc(C)c1NC(=O)Cn1nc2c3cc(-c4ccc(Cl)cc4)nn3ccn2c1=O | -1.34 | -1.58
CCc1nnc2c(S(=O)(=O)N(Cc3cccc(Cl)c3)c3ccccc3)cccn12 | 4.22 | -6.56
O=C(Cn1nc2ccc(-c3ccccc3)nn2c1=O)NC1CCCCC1 | 8.4 | -1.26
O=c1n(Cc2nc(-c3ccc(Cl)cc3)no2)nc2ccc(-c3ccccc3)nn12 | 1 | -5.36
Cc1ccc(NC(=O)Cn2nc3c4cc(-c5ccc(C)c(C)c5)nn4ccn3c2=O)cc1C | 0.99 | -7.36
Cc1cccc(Oc2nc3ccccc3n3c(=O)n(CC(=O)Nc4ccc5c(c4)OCCO5)nc23)c1C | 10.6 | -1.83
Cc1ccc(Sc2nccn3c(=O)n(CC(=O)Nc4ccccc4Br)nc23)c(C)c1 | -0.81 | -13.84
COc1ccc(NC(=O)c2ccc3nn(CC(=O)Nc4cccc(SC)c4)c(=O)n3c2)cc1 | -4.7 | -9.26
COc1ccc(CNC(=O)Cn2nc3c(SC4CCCCC4)nccn3c2=O)cc1 | 8.37 | -2.77
CCCCc1ccc(NC(=O)Cn2c(=O)c3nnc(C(C)C)n3c3ccccc32)cc1 | 13.14 | 1.92
Cc1ccc(NC(=O)CSc2nnc3ccc(C(=O)Nc4cccc(F)c4)cn23)cc1F | 14.43 | 0.35
O=S(=O)(c1ccc2nncn2c1)N(Cc1cc(F)cc(F)c1)c1cccc(F)c1 | 5.24 | -5.68
Cc1ccc(-c2cc3c4nn(CC(=O)Nc5ccccc5Cl)c(=O)n4ccn3n2)cc1 | 2.52 | -6.02

Compound | Inhibition (Staphylococcus aureus) [%] | Inhibition (Escherichia coli) [%]
Cc1cccc(NC(=O)CSc2nnc3c4cc(-c5ccc(F)cc5)nn4ccn23)c1C | -11.28 | -13.99
CCCCn1c(=O)c2sccc2n2c(=O)n(CC(=O)c3cccc(OC)c3)nc12 | 9.41 | 0.65
O=C(Cn1nc2c(SC3CCCCC3)nccn2c1=O)Nc1ccc(Br)cc1 | 7.56 | -4.82
CSc1ccc(CNC(=O)Cn2nc3c(Oc4ccccc4)nccn3c2=O)cc1 | 10.07 | 1.2
CCc1ccccc1Sc1nccn2c(=O)n(CC(=O)Nc3cc(C)ccc3C)nc12 | 15.04 | 0.5
CCc1cccc(NC(=O)Cn2nc3c(SC4CCCCC4)nccn3c2=O)c1 | -3.76 | -12.2
COc1ccc(-c2cc3c4nnc(SCC(=O)N(C)c5ccccc5)n4ccn3n2)cc1 | -6.7 | -0.99
Cc1ccc(NC(=O)Cn2c(=O)c3nnc(C(C)C)n3c3ccccc32)c(C)c1 | 15.48 | 8.06
COc1ccc(-c2cc3c4nnc(SCC(=O)Nc5ccc(OC)c(Cl)c5)n4ccn3n2)cc1 | 3.66 | -2.1
CC(C)CCn1c(=O)c2ccc(C(=O)NC3CCCCC3)cc2n2c(=O)n(CC#N)nc12 | 5.76 | -7.09
CCOC(=O)c1ccccc1NC(=O)Cn1c(=O)c2nnc(C(C)C)n2c2ccccc21 | 9.86 | 0.49
Cc1nnc2ccc(S(=O)(=O)N(Cc3cccc(F)c3)c3ccc4c(c3)OCO4)cn12 | -10.23 | -15.4
CCCc1nnc2c(=O)n(CC(=O)Nc3cccc(C(C)=O)c3)c3ccccc3n12 | 2.4 | -14.35
CCOc1ccc(-n2ccn3c(SCC(=O)NCc4ccc(Cl)cc4)nnc3c2=O)cc1 | 4.19 | 3.75
Cc1ccc(N(Cc2ccccc2)S(=O)(=O)c2ccc3nncn3c2)cc1F | -5.44 | -9.13
COc1ccc(-c2cc3c4nnc(CCC(=O)N5CCN(c6ccccc6F)CC5)n4ccn3n2)cc1 | 13.19 | 1.66
Cc1nnc2c(S(=O)(=O)N(Cc3ccccc3Cl)c3ccc(F)c(F)c3)cccn12 | 38.47 | -6.82
COc1cccc(Sc2nc3ccccc3n3c(=O)n(CC(=O)Nc4cccc(F)c4)nc23)c1 | 3.13 | -1.66
Cc1ccc(Cl)cc1N1CCN(C(=O)CCc2nnc3c4cc(-c5ccccc5)nn4ccn23)CC1 | 1.17 | -6.03
COC(=O)c1ccccc1NC(=O)Cn1nc2c3sc(N4CCCC4)nc3ncn2c1=O | 6.17 | -6.93
Cc1cc(C)c(NC(=O)CSc2nc3ccccc3n3c(C)nnc23)c(C)c1 | 9.68 | -6.86
Cc1ccc(NC(=O)Cn2nc3ccc(-c4ccc(C)c(C)c4)nn3c2=O)cc1 | 12.01 | -5.02
O=C(Cn1nc2ccc(Sc3ccccc3)nn2c1=O)Nc1ccc(Cl)cc1 | 14.57 | 0.83

— ChEMBL document CHEMBL4513146, “CO-ADD screening of Karazin Kharkiv National University (Ukraine) compounds”
